Experimental data published in PubChem BioAssay (NCI).
“And” between values parts separate entries of the source, which are not always exact repeats. Identical values can stand only once. The panel holds about 83,000 compounds, 20% with a hit somewhere; the sample as a whole holds those more often.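 Percent growth is the endpoint: 0 to 100 indicates growth inhibition (40 means 60% inhibition), 0 means no net growth, and negative values indicate cell death.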 Values without a mark were called inactive. The source made the active and inactive calls. The calls were made as follows: active = growth percent below 10; inactive = the rest.

These compounds were tested on MDA-MB-468 breast (assay: NCI-60 one-dose screen, 48 h (100 = growth as untreated, 0 = no growth, -100 = all killed)). Details: 10 µM unless noted.

Compound | growth
C=C1CCC2C3(C)COC(c4c(OC)cccc4OC)OC3CCC2(C)C1C/C=C1/C(=O)OCC1O (configuration not stated) | 20.2%
CCCCN(CCCC)CCC(C)(O)c1cc2ccccc2c2ccccc12 (configuration not stated) | 107%
C[C@@H](C(=O)O)c1ccc2c3cc(Cl)ccc3n(Cc3cc(=O)oc4ccc(Cl)cc34)c2c1 | 113%
CCc1cccc(C)c1NC(=O)c1sc2nc3c(cc2c1N)CCCCC3 | 10.8%
CCN1C(=O)N(CC)C2C1NC(=S)N2/N=C/C=C/c1ccccc1 (configuration not stated) | 3.7% (active)
CCc1cccc(CC)c1N1C(=O)C=CC1=O | 34.7%
C=COC(=O)C(C)(C)C | 106%
O=C(/C=C/c1ccc(Cl)cc1)c1ccc(Br)cc1 | 107%
Cc1nn(-c2ccc(Cl)cc2)c2nc3c(nc12)C(=O)C(=O)c1ccccc1-3 | 65.3%
NC(=S)N/N=C/c1cn(-c2ccccc2)nc1-c1cc2ccccc2oc1=O | 43.3%
CCOC(=O)c1sc2ncnc(Nc3ccc4c(cnn4C(=O)Nc4ccccc4)c3)c2c1C | 78.1%
Cn1cc(-c2nnc(N)nc2-c2c[nH]c3ccc(Br)cc23)c2cc(Br)ccc21 | 105%
CC(NCCC(c1ccccc1)c1ccccc1)c1ccccc1 (configuration not stated) | 49%
CC(=O)O[C@@H]1[C@@H](OC(C)=O)[C@H](OC(C)=O)CO[C@H]1Nc1cccc2ccccc12 | 104%
COc1ccc(-c2nocc2-c2cc(OC)c(OC)c(OC)c2)cc1 | -15.5% (active)
COc1cc(NC(=O)c2sc3nc4c(cc3c2N)C(O)CCC4)cc(OC)c1 (configuration not stated) | 54%
CCSc1ccc2c(c1)N(CCCN1CCN(C)CC1)c1ccccc1S2 | -3.41% (active)
CC(C)=CCc1cc2c(cc1O)C1=C(C(=O)C3=C(C1=O)S(=O)(=O)CCN3)C(C=C(C)C)O2 (configuration not stated) | -33.5% (active)
CC1(c2ccccc2O)NN=C(/N=C/c2cccc([N+](=O)[O-])c2)N1C(Cc1c[nH]c2ccccc12)C(=O)O (configuration not stated) | 103%

Compound | growth
O=C(Nc1ccc(Cl)cc1F)c1ccccc1O | 6.26% (active)
CCOc1ccccc1-n1c(CN2CCN(C(=O)COc3ccc(CNCCCCCCN4C5CCCC4CC(OC(=O)Nc4cc(C)ccc4OC)C5)cc3)CC2)nc2ccccc2c1=O (configuration not stated) | -79.1% (active)
Cc1c(N2CCCCC2)[nH]c2ccccc12 | 121%
Clc1cccc(CNc2c3ccccc3nc3ccccc23)c1 | -18.4% (active)
c1ccc2c(Nc3cccc4ccccc34)cccc2c1 | 61.8%
CC[C@H](CC[C@@H](C)[C@H]1CC[C@H]2[C@@H]3CC=C4C[C@@H](O)CC[C@]4(C)[C@H]3CC[C@]12C)C(C)C | 98.7% and 91.8%
COc1c(O)cc2oc3cc(O[C@@H]4OC(C)[C@@H](O)[C@H](O)C4O)c(CC=C(C)C)c(O)c3c(=O)c2c1CC=C(C)C (some centres not stated) | 82.5%
Cc1ccc(NC(=O)c2nc(S(C)(=O)=O)oc2-c2ccc(F)cc2)cc1Nc1ccc2ncn(C)c(=O)c2c1 | 16.8%
Oc1[nH]c2ccc(Cl)cc2c1/C=c1/ccc2c(c1)N=C(c1ccc(C(F)(F)F)cc1)N=2 | 52.5%
Cc1cc(=O)n2nc(-c3cn(C)c4ccc(Cl)cc34)sc2n1 | -42.5% (active)
COCCOCCOCc1n(Cc2ccc3ccccc3c2)c2ccccc2[n+]1Cc1ccc2ccccc2c1 | -20.6% (active)
O=C1OC(c2ccccc2)=N/C1=C\c1ccccc1 | 92.4%
C=C(C)[C@@H]1CC[C@]2(COCCCNCCC#N)CC[C@]3(C)[C@H](CC[C@@H]4[C@@]5(C)CC[C@H](OCCCNCCC#N)C(C)(C)[C@@H]5CC[C@]43C)[C@@H]12 | 8.32% (active)
Cc1ccc(C(=O)c2ccc(CC(=O)N=Nc3c(O)[nH]c4ccc(Br)cc34)n2C)cc1 | 96.6%
Cc1ccc2oc(=O)cc(/C(=C3/C=CC=N3)c3ccc[nH]3)c2c1 | 3.2% (active)
O=C(CNC1C2CC3CC(C2)CC1C3)Sc1nnc2sc3ccccc3n12 (configuration not stated) | 102%
CCC1N=C(N)N=C(N)N1c1ccc(Cl)cc1 (configuration not stated) | 80.6%
COc1cc2cc(Oc3ccc(NC(=O)Nc4cccc(C(F)(F)F)c4)cc3)c(C)nc2cc1OCCN1CCCCC1 | -68.7% (active)
